The text below walks through data of PubChem BioAssay AID504375 (National Center for Advancing Translational Sciences (NCATS), 2011).

SMILES strings stand for the structures. In all, about 1,600 compounds went through this assay and about 25 (2%) were called active. Where a call stands in place of a potency, no number is given. About 7% were inconclusive and are not listed. Calls follow the shape of the dose curve; as a rule, active = well fitted inhibition curve with a large enough effect; inconclusive = small, poorly fitted or top-dose-only effect, or effect the other way; inactive = no such curve, though single readings can be large or run the other way. Many of the other results were omitted from the sample, so actives are more common in it than they were.
Potency is read from the fitted curve at half-maximal effect.

The target of this assay is Runt-related transcription factor 1 (Homo sapiens) + Core-binding factor subunit beta (Homo sapiens) (UniProt Q01196+Q13951). Description: qHTS Assay for Compounds Blocking the Interaction Between CBF-beta and RUNX1 for the Treatment of Acute Myeloid Leukemia: Hit Validation with Orthogonal Assay. To be noted: CBFbeta-RUNX1 binding orthogonal assay, biochemical; series mostly up to 41 µM. The source says: NIH Chemical Genomics Center [NCGC]
Chain of Runt-related transcription factor 1 (Homo sapiens) + Core-binding factor subunit beta (Homo sapiens) (Q01196 whole entry, looked up): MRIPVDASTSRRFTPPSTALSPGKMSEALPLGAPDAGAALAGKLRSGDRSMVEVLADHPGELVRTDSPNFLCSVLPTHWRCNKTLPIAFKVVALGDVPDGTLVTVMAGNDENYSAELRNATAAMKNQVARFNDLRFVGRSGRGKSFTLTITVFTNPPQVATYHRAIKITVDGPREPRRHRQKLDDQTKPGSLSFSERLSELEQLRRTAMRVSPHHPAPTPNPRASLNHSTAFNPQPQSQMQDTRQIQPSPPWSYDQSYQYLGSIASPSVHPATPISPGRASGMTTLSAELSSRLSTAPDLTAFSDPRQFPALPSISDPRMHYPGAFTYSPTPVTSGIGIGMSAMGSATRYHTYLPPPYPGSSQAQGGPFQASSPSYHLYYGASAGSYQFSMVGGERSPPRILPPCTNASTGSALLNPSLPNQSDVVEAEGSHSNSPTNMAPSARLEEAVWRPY
Chain of Runt-related transcription factor 1 (Homo sapiens) + Core-binding factor subunit beta (Homo sapiens) (Q13951 whole entry, looked up): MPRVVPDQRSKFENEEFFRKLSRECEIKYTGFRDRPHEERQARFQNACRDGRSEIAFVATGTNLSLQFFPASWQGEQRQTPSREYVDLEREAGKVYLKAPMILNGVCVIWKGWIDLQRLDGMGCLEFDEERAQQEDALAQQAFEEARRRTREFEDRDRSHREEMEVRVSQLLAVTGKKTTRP
NIH Molecular Libraries Probe Production centers Network [MLPCN]
Assay Submitter (PI): Paul Liu
Core Binding Factor (CBF) abnormalities are associated with 20-25% of all acute myeloid leukemias (AML), of which 5-10% are further sub classified as acute myelomonocytic leukemia with eosinophilia, also known as M4Eo in the FAB classification scheme. This subtype of leukemia is usually associated with chromosome 16 inversion (p13:q22). Chromosome 16 inversion results in formation of the fusion oncogene CBFB-MYH11, which encodes the fusion protein CBF-beta-SMMHC.
It has been hypothesized that the interference of CBF-beta and RUNX1 binding could have therapeutic implications for patients with CBF mediated leukemias. We developed a CBF-beta and RUNX1 binding assay in AlphaScreenTM format and optimized it for high throughput screening to search for inhibitors. The goal of this project is to screen MLPCN's compound collection (MLSMR) for identifying the inhibitors of the interaction between CBF-beta and RUNX1 proteins as research probes. If these probes work well in the animal models, the ultimate goal of this project is to development a new drug treatment for this disease.
This assay can not be used to assess how apparent inhibitors interfere with protein binding, and whether inhibitors specifically bind to either protein. Disruption of this protein-protein interaction, through any mechanism, is the intended target activity.
The present data set was run to confirm the activity of hits from the primary screen using an orthogonal assay technology for measuring protein-protein interaction disruption.
A TR-FRET (time resolved fluorescence resonance energy transfer) assay was performed using the same assay buffer, protein concentrations and incubation times as described previously in the AlphaScreen assay, except that terbium (Tb+) labeled anti-his-antibody and XL665 linked streptavidin were used to capture the binding signal. The Tb+ labeled anti-his-antibody captures His(6)-CBF and XL665 linked streptavidin binds to biotin-RUNX1. The binding of RUNX1 to CBFbrings Tb+ and XL665 to proximity resulting in a TR-FRET signal. Briefly, in a white 384-well plate, 10 µl/well of mixture of biotin-RUNX1 and His(6)-CBFwere incubated with 10 µl/well buffer (positive control) or 10 µl/well compounds (negative control) for 20 min followed by an addition of 10 µl/well of Tb+ labeled anti-his(6)-antibody and XL665 linked streptavidin. After 90 min of incubation in the dark, the assay plate was measured in the Envision plate reader using TR-FRET detection mode. For the 1536-well plate format, 3 µl/well mixture of biotin-RUNX1 and His(6)-CBF (30 nM per protein) was incubated with 23 nl/well compound (dissolved in 100% DMSO) or the equivalent DMSO concentration (positive control) for 30 min followed by the addition of 1 µl/well of 0.44 ng Tb+ labeled anti-his(6)-antibody and 5 nM streptavodin-XL665. After 90 min of incubation, the assay plate was measured in the Envision plate reader.
The TR-FRET assay for detecting interaction between HIV-I Tat and […] was similarly performed with the recombinant full-length HIV-I Tat CLADE B and HIV-I Tat Biotin conjugated proteins supplied by Diatheva (Fano, Italy). Briefly, the His-CBF and Biotin-RUNX1 complex at a working concentration of 83.3 nM per protein were pre-incubated in assay buffer for 10 minutes on ice. Then HIV-I Tat or unlabeled CBF were added to reach final concentrations (Supplementary Figure 4b) and incubated for 5 minutes. Finally anti-His antibody and streptavidin-XL665 at a final concentration of 2.2 ng and 5 nM, respectively, were added to the plate, which was incubated for 1 hr prior to reading on the PerkinElmer Envision plate reader.
Keywords: MLSMR, MLPCN, NIH Roadmap, qHTS, NCGC, Core binding factor, CBF, CBF-beta, Acute myeloid leukemia
(In general: qHTS replaces the single test concentration by a dilution series.)
In the case of `CN(N=O)c1ccc(O)c(O)c1`, the Potency was 2510 nM (active).

Take `O=c1[nH]c(=S)n(-c2ccccc2)c(O)c1C=NCc1ccccn1`: the Potency entry was “inactive”.

For the compound `CN(N=O)c1cc(O)ccc1O`, the Potency result was “inactive”.

For `COC1C(OC(=O)c2ccc(C)[nH]2)C(O)C(Oc2ccc3c(O)c(NC(=O)c4ccc(O)c(CC=C(C)C)c4)c(=O)oc3c2Cl)OC1(C)C` (stereo not given), the Potency entry is “inactive”.

`CCC(=Nc1cccc(C(F)(F)F)c1)c1c(O)n(C)c(=O)n(C)c1=O`: the Potency entry is “inactive”.

For `O=C(O)CCCCC1SCC2NC(=O)NC21` (stereo not given), the Potency is 20 nM (active).

Take `CCCCc1ccc(C(=O)O)nc1`: the Potency result is “inactive”.

As to `Cc1onc(-c2c(Cl)cccc2Cl)c1C(=O)Nc1ccc2c(C(F)(F)F)cc(=O)oc2c1`, the Potency result was “inactive”.

As to `CC(C)[C@@]1(NC(=O)[C@H]2CC3c4cccc5[nH]cc(c45)C[C@H]3N(C)C2)O[C@@]2(O)C3CCCN3C(=O)[C@@H](Cc3ccccc3)N2C1=O` (stereo not given in full), the Potency result was “inactive”.

Regarding `Cn1c(O)c(/C=N/N2CCOCC2)c(=O)[nH]c1=S`, the Potency entry is “inactive”.

Regarding `O=C(O)CN1C(=O)CN=C(c2ccccn2)c2cc(Cl)ccc21`, the Potency result was “inactive”.

As for `CC1CN=C(Nc2ccc(F)c(Cl)c2)S1` (stereo not given), the Potency result is “inactive”.

Regarding `Cc1cc(OC(=O)N(C)C)nc2c1c(C)nn2C`, the Potency entry is “inactive”.

Take `NC(Cc1cc(O)c(O)cc1O)C(=O)O` (stereo not given): the Potency was 10000 nM (active).

For the compound `CCC(=NCc1cccnc1)c1c(O)n(-c2ccccc2C)c(=O)[nH]c1=O`, the Potency result is “inactive”.
